# According to article PMC7819943, “Rice protein-binding microarrays: a tool to detect cis-acting elements near promoter regions in rice”:
# Over roughly 39,000 sequences, “fluorescence intensity (a.u.)” has its median near 4,300; the highest 2% begin near 39,000. Shown is part of a subset that was picked to be rich in the highest values.
# Molecular target: T1, OsSMF1 (Oryza sativa, UniProt Q6ZLB0 1-436)
# T1 sequence: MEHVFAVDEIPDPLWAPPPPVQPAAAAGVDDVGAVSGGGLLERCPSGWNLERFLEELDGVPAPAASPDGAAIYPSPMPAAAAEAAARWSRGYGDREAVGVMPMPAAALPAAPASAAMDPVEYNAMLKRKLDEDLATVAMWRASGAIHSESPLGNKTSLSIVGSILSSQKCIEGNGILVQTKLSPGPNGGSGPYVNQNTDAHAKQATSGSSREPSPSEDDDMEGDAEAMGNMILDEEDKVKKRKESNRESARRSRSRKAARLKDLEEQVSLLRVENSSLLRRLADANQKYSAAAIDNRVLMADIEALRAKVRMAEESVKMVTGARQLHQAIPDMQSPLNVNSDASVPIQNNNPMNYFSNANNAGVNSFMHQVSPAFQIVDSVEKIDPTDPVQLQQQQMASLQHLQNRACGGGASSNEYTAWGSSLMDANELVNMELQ
# Experiment: protein-binding microarray (RPBM); PBS, 2% BSA, 51.3 ng/ul salmon testes DNA, 50 uM zinc acetate, 200 nM TF, 25 C, 1 h; high values mean tight binding
# Conditions: protein: recombinant; tags: N-terminal polyhistidine and DsRed monomer fusion (pET32a); chain copies: 2; label: CyDye5-dUTP incorporated in the synthesized complementary strand; 3' TTTTT single-stranded linker to array surface; dsDNA, one strand shown
# Method in brief: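 Binding signal here means per-feature fluorescence intensity in arbitrary units. The values were read on an Axon 4000B scanner after a custom Agilent array, double-stranded by primer extension with Cy5-dUTP, was incubated with 200 nM protein at 25 °C for 1 h in PBS with 2% BSA, salmon testes DNA and 50 µM zinc acetate, then washed. The proteins were transcription factors with an N-terminal polyhistidine tag and DsRed, expressed in E. coli BL21-CodonPlus and purified on Ni–NTA.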
row,Sequence,binding signal
1,TGTCATAAATTGTACCGACATGATACACATGTCCGATACTCGGAGTCACCTAGTGCAG,39400 fluorescence intensity (a.u.)
2,TTCACACCCAGATAAATACAGCCTACTAGACCAATAGCCACGGAGTCACCTAGTGCAG,40000 fluorescence intensity (a.u.)
3,TGTGAATTACTAGTAGTACGTAAGCATAAATACGCCACCCCGGAGTCACCTAGTGCAG,3550 fluorescence intensity (a.u.)
4,TCTATAAATATGATGTGGCTATGTACTCAGTACTCACCTGCGGAGTCACCTAGTGCAG,6690 fluorescence intensity (a.u.)
5,TTAATACAAATCCGTTGCATCACACGAGTCATATGCTAGTCGGAGTCACCTAGTGCAG,5010 fluorescence intensity (a.u.)
6,TCCTCCCACGCTTCTTCTTCTTCTTCTTCTTCCCTTTCCCCGGAGTCACCTAGTGCAG,9800 fluorescence intensity (a.u.)
7,ATCGAATTGTCACGTAAGCGCCACGTCAATGCTACGTCAGCGGAGTCACCTAGTGCAG,26100 fluorescence intensity (a.u.)
8,GAAGGCGGCGGGGTGGCGAAGTGGCGAGGAGGAGACGGGGCGGAGTCACCTAGTGCAG,4910 fluorescence intensity (a.u.)
9,AACTGCAGCAATATCACTCCCTCCAAATCAGCACATGCATCGGAGTCACCTAGTGCAG,3560 fluorescence intensity (a.u.)
10,TTCACATCGTTGCAATAAATAATTATACCACTACTTCATACGGAGTCACCTAGTGCAG,24800 fluorescence intensity (a.u.)
11,GGAGTGGCGGGGTTGCGGCATTGGGAGCTGACGTGGCCGCCGGAGTCACCTAGTGCAG,25400 fluorescence intensity (a.u.)
12,AGACCGCTCGCGCGTACGTGACGCGATCGGGCAGCGCGGGCGGAGTCACCTAGTGCAG,4060 fluorescence intensity (a.u.)
13,GCAGACGGCGCGGTCGACCCACCGTCTGCCACGTCAGCTTCGGAGTCACCTAGTGCAG,37200 fluorescence intensity (a.u.)
14,GTCTGGAGAGCCAGAGGAGAGGAGTAGCGGACGCGGTGCCCGGAGTCACCTAGTGCAG,26700 fluorescence intensity (a.u.)
15,CGGTCGACCCACCGTCTGCCACGTCAGCTTGCCGCCCACCCGGAGTCACCTAGTGCAG,22800 fluorescence intensity (a.u.)
16,GAGAGTCGCCTTGTCAACATATGGCAGATGCAGCTGGTGCCGGAGTCACCTAGTGCAG,61100 fluorescence intensity (a.u.)
17,ATATATTCTATGTGGTCTGCCCACACGCAAGCATGAGCTCCGGAGTCACCTAGTGCAG,3740 fluorescence intensity (a.u.)
18,CTACATATCAGGTGTCCACGTCACCCTCTCTCTTTCCCCTCGGAGTCACCTAGTGCAG,37200 fluorescence intensity (a.u.)
19,GAGCTCCACCTCCTCGCGTGCCCACGCCATCCATGGCTTCCGGAGTCACCTAGTGCAG,4500 fluorescence intensity (a.u.)
20,TTTTCGATATATAATTGCCACGTAAGCGTCACGTCAATGCCGGAGTCACCTAGTGCAG,34300 fluorescence intensity (a.u.)
21,TATGTGTTGACACCAAGGCTGACTCGGTTTTCGTCAAGGTCGGAGTCACCTAGTGCAG,6530 fluorescence intensity (a.u.)

row,Sequence,binding signal
1,AGAAAACCTACACCCCGGGCTTCCGTTGCAACGTGACAACCGGAGTCACCTAGTGCAG,13300 fluorescence intensity (a.u.)
2,TCGATTTACTGACAAAATTGTATCCCAAAACAATGGCTTACGGAGTCACCTAGTGCAG,33700 fluorescence intensity (a.u.)
3,CACCTATCCATCCATCCATGTGTGGTGTCGTGTCAGCGTTCGGAGTCACCTAGTGCAG,6950 fluorescence intensity (a.u.)
4,TCATCCCCTGATCGTCATCAGCATTCTCACCGTCGGCGCTCGGAGTCACCTAGTGCAG,4690 fluorescence intensity (a.u.)
5,GGGCTCCCAGTATAGCTTAGGTTGATTTAATTATGGTTAACGGAGTCACCTAGTGCAG,49500 fluorescence intensity (a.u.)
6,TCAGCTGCGTCACCCGAGTCCTCCACTCGTCTCCGCTATTCGGAGTCACCTAGTGCAG,5650 fluorescence intensity (a.u.)
7,AGAGCCCACCAGCTGCACCGGCGTGGCATCGTCCACTTGGCGGAGTCACCTAGTGCAG,5060 fluorescence intensity (a.u.)
8,AAATGGGGCCTAGAGTTCCAACCAATTGCAGCAAGAGCAGCGGAGTCACCTAGTGCAG,3230 fluorescence intensity (a.u.)
9,GTTCCCTTTGTATTTCACACCTTGAGATGGTGACTGATCCCGGAGTCACCTAGTGCAG,3940 fluorescence intensity (a.u.)
10,TGTTTTCTAATATTTACAATCAGATCCCTTGAGTGAGTCACGGAGTCACCTAGTGCAG,4150 fluorescence intensity (a.u.)
11,GTGGAGGCGAGGCGGCGAGAGGCGGGTAGCAGTGGAGGAGCGGAGTCACCTAGTGCAG,3430 fluorescence intensity (a.u.)
12,CGTATCTCATCTTTTCGTTTATACTTATACTTATCAGTCACGGAGTCACCTAGTGCAG,3230 fluorescence intensity (a.u.)
13,TTATTTTGGAACTGGACCTATCTAATTTCTCCTAGTCAGACGGAGTCACCTAGTGCAG,3780 fluorescence intensity (a.u.)
14,GCTGGCCCATCTCCTTGCCCACCCATGGGCCTGAAAGCCGCGGAGTCACCTAGTGCAG,49900 fluorescence intensity (a.u.)
15,TATATCTAGTTTGCTCAGACCTACTGCTATTTCTTTCTGACGGAGTCACCTAGTGCAG,41200 fluorescence intensity (a.u.)
16,TTGGAGGGGAAGCTATCGTGTATCCACTGCGGAGCACGGCCGGAGTCACCTAGTGCAG,3650 fluorescence intensity (a.u.)
17,AATTAATCCATTATTAACAAATGTTTACTGTAGCATCACACGGAGTCACCTAGTGCAG,51600 fluorescence intensity (a.u.)
18,CTATATTAATTAATGAATTAGCAATTGGATGTACCAATTTCGGAGTCACCTAGTGCAG,41000 fluorescence intensity (a.u.)
19,AATGGATCTAGACTATATCTATCTAGATTCATTAGTATCACGGAGTCACCTAGTGCAG,45400 fluorescence intensity (a.u.)
20,GACACATGAGGGCCCACATGTCATACATTGTGAATGACACCGGAGTCACCTAGTGCAG,3900 fluorescence intensity (a.u.)
21,GCCGTTAGTGCCACGTGGCGCCTTCCCATTCGACCGCCGCCGGAGTCACCTAGTGCAG,37400 fluorescence intensity (a.u.)
